Assay outcomes from PubChem.
CendR NRP1 mod: modulators of CendR peptide binding to NRP-1, primary screen, biochemical, fluorescence polarization, uHTS; Neuropilin-1 (Homo sapiens), O14786; FAM-RPARPAR peptide binding to NRP-1; inhibition, % at 25 µM; hit rate 0.85% among 360,000;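 active = inhibition or corrected inhibition above about 18%, plus a signal ratio from 0.5 to 1.5, limit read from the data, passing the limit was not always enough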
Rpn11 block: Rpn11 (PSMD14) deubiquitinase inhibitors, primary screen, biochemical, fluorescence polarization, uHTS; 26S proteasome non-ATPase regulatory subunit 14 (Homo sapiens), O00487; human 26S proteasome, Ub4-pepOG fluorescence polarization; 20S core pre-blocked with epoxomicin; inhibition, % at 20 µM; hit rate 0.59% among 360,000; AID 588493, 2011;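 active = inhibition at 20 µM, scaled to each plate's controls, above about 33%, limit read from the data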
TPT1 inh: Candida albicans TPT1 enzyme inhibitors, primary screen, biochemical, fluorescence polarization. hit rate 0.81% among 300,000. tRNA 2'-phosphotransferase TPT1 (Candida albicans SC5314). recombinant caTPT1, FP RNA substrate dephosphorylation. inhibition, % at 5 µM;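 active = inhibition above the mean of all tested compounds plus 3 SD, set per screening campaign, cut at about 24% in these data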
HNF4A DNA FP: change in binding of human HNF4A to DNA, primary screen, biochemical, fluorescence polarization, FITC-DNA. Hepatocyte nuclear factor 4-alpha (Homo sapiens), P41235. 1 h. activity change, % at 10 µM. hit rate 0.3% among 360,000. AID 1224865, 2016; in the data active = activity change above about 30%, passing the limit was not always enough
PHOSPHO1 block: PubChem AID 1565. hit rate 1.1% among 290,000. recombinant PHOSPHO1, absorbance phosphatase assay. Phosphoethanolamine/phosphocholine phosphatase (Homo sapiens), Q8TCT1. inhibition, % at 13.3 µM; in the data active = inhibition above about 60%
Target sequence (Q8TCT1 whole entry, looked up): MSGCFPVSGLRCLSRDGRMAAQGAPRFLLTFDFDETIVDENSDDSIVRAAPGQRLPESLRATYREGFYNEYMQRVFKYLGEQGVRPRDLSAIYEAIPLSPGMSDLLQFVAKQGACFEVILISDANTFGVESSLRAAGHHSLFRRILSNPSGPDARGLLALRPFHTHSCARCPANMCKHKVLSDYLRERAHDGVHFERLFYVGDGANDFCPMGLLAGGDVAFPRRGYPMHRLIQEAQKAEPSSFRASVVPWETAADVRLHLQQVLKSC
Fh CTSL1 inh: Fasciola hepatica cathepsin L1 inhibitors, primary screen, counter-screen for PFM18AAP inhibitor project, biochemical, QFRET, fluorogenic peptide substrate; hit rate 0.49% among 300,000; recombinant F. hepatica cathepsin L1, Z-Leu-Arg-MCA fluorescence; inhibition, % at 5.96 µM;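 active = inhibition above the mean of all tested compounds plus 3 SD, set per screening campaign, cut at about 17% in these data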
Of the large screens only hits and unclear results are named; the others gave an inactive call. The list is not random: actives were taken first. Their share in the collection is about 3.3%.

NC(=O)COC(=O)c1cc(-c2ccco2)nc2ccccc12	none
C=CCn1c(C(C)NC(=O)c2ccccc2)n[nH]c1=S (centres undefined)	PHOSPHO1 block 80
Cn1c(SCc2cccc(F)c2)nnc1-c1cnccn1	Fh CTSL1 inh 54
CC(C)(C)OC(=O)N[C@@H](CCCCNC(=O)OCc1ccccc1)c1nnc([C@H](CCCCNC(=O)OCc2ccccc2)NC(=O)OC(C)(C)C)o1	none
Cc1cccc(Nc2nc(-c3ccncc3)cs2)c1	none
Cc1cc(=O)c2ccccc2n1CC(=O)NCc1ccccc1	HNF4A DNA FP 30
CC1=NN(c2ccccc2)C(=O)C1N=Nc1ccc(S(N)(=O)=O)cc1 (centres undefined)	Fh CTSL1 inh 19
NC(=O)C1CCN(c2nc(-c3ccc4occc(=O)c4c3)cs2)CC1	CendR NRP1 mod 25 (no result: TPT1 inh, PHOSPHO1 block, Fh CTSL1 inh)
CCC1(C)Cc2c(sc(NC(=S)NC(=O)c3ccccc3)c2C#N)CO1 (centres undefined)	none
COc1cc(C=NNC(=S)Nc2ccc(S(=O)(=O)N3CCCCC3)cc2)cc(OC)c1OC	none (no result: TPT1 inh, PHOSPHO1 block, Fh CTSL1 inh)
CC(=O)C1=C(C)NC(SCC(N)=O)=C(C#N)C1CC(C)C (centres undefined)	none
COc1ccc(-c2cc(C)no2)cc1S(=O)(=O)NCc1cccc(C)c1	CendR NRP1 mod 36
O=C(NCc1cccs1)c1cc(-c2ccccc2)nn1CC1CC(c2cccc([N+](=O)[O-])c2)=NO1 (centres undefined)	CendR NRP1 mod 30 (no result: PHOSPHO1 block)
Cc1ccc(O)c(-c2cc(C(=O)Nc3ccc(S(=O)(=O)Nc4nc(C)cc(C)n4)cc3)[nH]n2)c1	CendR NRP1 mod 29
O=C(Cc1ccccc1)NC(NCCc1ccccc1)C(Cl)(Cl)Cl (centres undefined)	CendR NRP1 mod 22.0
O=C(NCCCN1CCCC1=O)c1ccc(OCc2ccccc2)cc1	none
C[C@@H]1CC2=C(C(=O)OC(C)(C)O2)[C@H](c2ccc(Cl)cc2)O1	none (no result: Rpn11 block, TPT1 inh, PHOSPHO1 block, Fh CTSL1 inh)
COc1ccc2cc(C(=O)/C=C/c3cc(OC)c(OC)c(OC)c3)ccc2c1	CendR NRP1 mod 27
O=C(CSc1nccc(=O)[nH]1)N1N=C2/C(=C/c3ccco3)CCCC2C1c1ccco1 (centres undefined)	Fh CTSL1 inh 17
COc1ccccc1N(C)S(=O)(=O)c1ccc(C(=O)N(CC(N)=O)C(C)C)cc1	CendR NRP1 mod 25
Cc1c(CCC(=O)O)c(=O)oc2c(C)c3occ(-c4ccc(Cl)cc4)c3cc12	none (no result: TPT1 inh, Fh CTSL1 inh)
Cc1nc(NC(C)c2ccccc2)sc1C(=O)Nc1ccccc1 (centres undefined)	PHOSPHO1 block 61
COc1ccccc1/C=C1\SC(=S)N(Nc2nc(C)cc(C)n2)C1=O	none
CC(=O)c1c(C)[nH]c(C(=O)CSc2nnc(-c3cccs3)n2Cc2ccccc2)c1C	none
Cc1ccc(S(=O)(=O)N2CCOCC2)cc1NC(=O)CNC(C)c1ccccc1 (centres undefined)	none (no result: TPT1 inh, PHOSPHO1 block, Fh CTSL1 inh)
Cc1cc(C)nc(NS(=O)(=O)c2ccc(NC(=O)CSc3ncn[nH]3)cc2)n1	PHOSPHO1 block 62
COc1ccccc1OCCn1cc(/C=N/NC(N)=S)c2ccccc21	Fh CTSL1 inh 95
N=c1c(C(=O)NC2CCCC2)cc2c(=O)n3ccccc3nc2n1C1CCCC1	none
Cc1c(C(=O)/C=C/N(C)C)nnn1-c1ccc(F)c(Cl)c1	CendR NRP1 mod 38.2
Cc1nn(C)c(C)c1CN(C)C(=O)CCCC(=O)O	none
COC(=O)c1ccc(Nc2cc(C)nc(-c3ccccc3O)n2)cc1	HNF4A DNA FP 37.2
CCOc1ccccc1N(CC(=O)NCC1CCCO1)C(=O)CCC(=O)Nc1ccccn1 (centres undefined)	none (no result: TPT1 inh, Fh CTSL1 inh)
O=C(CSc1nc2[nH]ncc2c(=O)[nH]1)Nc1ccc(Cl)c(Cl)c1	none (no result: PHOSPHO1 block)
CC(C)[C@H](NC(=O)OC(C)(C)C)c1nnc(S(=O)(=O)Cc2c(F)cccc2Cl)o1	Fh CTSL1 inh 41.3
CCOC(=O)C1(N(CC)CC)Sc2cc(C)ccc2NC1=O (centres undefined)	none
Cc1ccn2c(=O)c(C(=O)NCCCN3CCCCC3C)c(O)nc2c1 (centres undefined)	none
